Data from PubChem BioAssay (Tox21).
Records with an inconclusive call do not appear. Active and inactive are the calls of the source. Calls come from the whole dose curve; as a rule, active = well fitted cell-killing curve with a large enough effect in the repeat runs; inconclusive = weak or mixed curves, or effect the other way; inactive = flat fitted curve, though single readings scatter.

assay: cAMP Responsive Elements (CRE) small molecule antagonists, cell-based qHTS assay: qHTS cell viability counter screen (AID 2060913); conditions: CRE-bla HEK293T viability, CellTiter-Glo luminescence, 5 h; series mostly up to 92.4 µM; viability change, negative = cytotoxic: at the top concentration; note: nearly all actives have a fitted effect of over 40% in size
Method in brief: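 Viability of NKH477-stimulated (0.25 uM final) CRE-bla HEK293T cells is measured by CellTiter-Glo luminescence following 3 hrs compound exposure at 37 C.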
% is set by controls: 0 for no effect and ±100 for the full control effect; potency is the fitted concentration of half-maximal effect.

SMILES | viability change, negative = cytotoxic | Potency
C/C=C\C/C=C/CCCCCCCCOC(C)=O | 4.05% (inactive) | 
Oc1ccc(C2(c3ccc(O)c(C4CCCCC4)c3)CCCCC2)cc1C1CCCCC1 |  | 43.3 µM (active)
O=C(O)CCS | -1.72% (inactive) | 
NC(=O)c1cccc([N+](=O)[O-])c1 | 8.26% (inactive) | 
CC1=C(C)C(=O)C(CCCCC#CCCCC#CCO)=C(C)C1=O | -6.88% [at 42.5 µM] (inactive) | 
CC(C)CCCC(C)(C)O | -6.23% (inactive) | 
Nc1ccc(N)c2ccccc12 | -20.2% (inactive) | 
O=C(O)[C@H](O)c1ccccc1 | -4.78% [at 42.5 µM] (inactive) | 
C[C@@]12CCC[C@H]1[C@@H]1CC[C@H]3C[C@@H](O)CC[C@]3(C)[C@H]1CC2 | 1.88% [at 42.5 µM] (inactive) | 
CC(C)OC(=O)C(C)(C)Oc1ccc(C(=O)c2ccc(Cl)cc2)cc1 |  | inactive
COCCOCC(OC)OC | 4.36% [at 42.5 µM] (inactive) | 
CC(C)c1nc(CN(C)C(=O)N[C@H](C(=O)N[C@@H](Cc2ccccc2)C[C@H](O)[C@H](Cc2ccccc2)NC(=O)OCc2cncs2)C(C)C)cs1 | -2.26% [at 42.5 µM] (inactive) | 
OC/C(Br)=C(\Br)CO | 9.86% (inactive) | 
CC(C)NCC(O)COc1ccc(COCCOC(C)C)cc1 (stereo not given) | -2.12% [at 42.5 µM] (inactive) | 
C=CCN(CC=C)CC=C | -3.29% (inactive) | 
CCN(CC#N)c1cccc(C)c1 | -0.294% (inactive) | 
CC(=O)/C=C/C1=C(C)CCCC1(C)C |  | inactive
CN(C)CCN1C(=O)c2ccccc2N(C)c2ccccc21 | 4.95% [at 42.5 µM] (inactive) | 
Clc1nc2ccccc2s1 | -1.37% (inactive) | 
Clc1cc(Cl)c(Cl)cc1Cl |  | inactive

SMILES | viability change, negative = cytotoxic | Potency
CCOc1cccc(N)c1 | 2.01% (inactive) | 
CNC(=O)NC | -7.64% (inactive) | 
CCCCNc1ccc(C(=O)OCCOCCOCCOCCOCCOCCOCCOCCOCCOC)cc1 | -0.903% [at 42.5 µM] (inactive) | 
C=CCCCCCCCCO | 8.78% (inactive) | 
CC1(CN2CCC(n3c(=O)[nH]c4ccccc43)CC2)OCc2ccccc2-n2cccc21 (stereo not given) | -4.36% [at 42.5 µM] (inactive) | 
Clc1nc(Cl)c(Cl)c(Cl)c1Cl |  | inactive
CCC(C)(C)c1cc(O)c(C(C)(C)CC)cc1O | 2.27% (inactive) | 
CCC(=O)Oc1ccc2c(c1)CC[C@@H]1[C@@H]2CC[C@@]2(C)[C@H]1C[C@@H](OC(=O)CC)[C@@H]2OC(=O)CC | 4.7% [at 42.5 µM] (inactive) | 
COc1cc2c(cc1OC)C(=O)CC2 | 1.55% [at 42.5 µM] (inactive) | 
C/C=C/C(=O)O |  | inactive
OCC(CO)(CO)CO | 8.21% (inactive) | 
COc1cc(N)c(Cl)cc1C(=O)NC1CCN(CCCOc2ccc(F)cc2)CC1OC (stereo not given) | 1.27% [at 42.5 µM] (inactive) | 
CN1CCCN(C(c2ccccc2)c2ccc(Cl)cc2)CC1 (stereo not given) | -9.01% [at 42.5 µM] (inactive) | 
COC(C)=O | 15.2% (inactive) | 
CC(=O)N1C[C@H](O)C[C@H]1C(=O)O | 8.16% [at 42.5 µM] (inactive) | 
Cc1nc(-c2ccc3c(c2)CCN(CCC2CCC(NC(=O)/C=C/c4ccc(F)cc4)CC2)CC3)no1 (stereo not given) | 0.472% [at 42.5 µM] (inactive) | 
CCCOC(=O)c1ccc(O)cc1 | 2.88% (inactive) | 
CCOCCOC(=O)/C=C/c1ccc(OC)cc1 | 3% [at 42.5 µM] (inactive) | 
CC1=NN(c2cccc(S(=O)(=O)O)c2)C(=O)C1 | 1.63% (inactive) | 
NNc1nnc(NN)c2ccccc12 | 1.28% [at 42.5 µM] (inactive) | 
